A selection: hits, their analogues and other compounds. The true share with any hit is near 2.1%.
Abeta yeast res: qHTS for compounds that reverse cellular toxicity of Amyloid beta (A-beta) peptide in yeast: Primary Screen. yeast expressing A-beta42, growth rescue, OD600, 48 h; response scale: 0% DMSO, 100% iron-clioquinol control. Potency, µM (series often up to 46.1 µM), actives largely listed as activators. hit rate 0.063% among 410,000. AID 1347071, 2019; note: nearly all actives have a fitted effect of over 55% in size
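Yeast growth medium received pinned compounds, then yeast cells expressing toxic A-beta were added; plates incubated at 30 C for 48 hr. Growth read as absorbance at 600 nm, normalized to DMSO and equimolar FeCl3 plus clioquinol controls.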
FUS suppressor: qHTS for Suppressors of FUS Proteinopathy: Primary screen using FUS-linked yeast assay; S. cerevisiae FUS-expressing, growth rescue, OD600, 24 h; Potency, µM (top dose mostly 76.6 µM), most hits filed as activators; hit rate 0.24% among 390,000; AID 1347120, 2019;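 note: plate controls were DMSO vehicle for no effect and reference control for full effect; nearly all actives have a fitted effect of over 55% in size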
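Read-out: OD at 600 nm after 24hr at 30C, reporting rescue of FUS-induced yeast toxicity. Cells at OD 0.005 in galactose (2%) minimal medium; compounds tested in a dilution series; CP55940 titration from 92uM final as control.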
TDP43 rescue: qHTS of TDP-43 Inhibitors; TDP-43 expressing yeast growth rescue, BacTiter-Glo, 24 h; Potency, µM (top dose mostly 46.1 µM), for the others: at the highest dose growth rescue (activation), usual class: activators; hit rate 1.8% among 410,000; AID 652104, 2013; note: % of control where 0% means no effect; nearly all actives have a fitted effect of over 50% in size
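Yeast cells expressing TDP-43 under galactose induction are exposed to compounds for 24 hr at 30 deg C. BacTiter-Glo luminescence measures growth, so protective compounds score as activators.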
aSyn yeast inh: qHTS of alpha-syn Inhibitors. Yeast expressing alpha-synuclein, growth rescue, BacTiter-Glo, 24 h. Potency, µM (highest dose often 46.1 µM), without a hit: at the highest dose growth rescue (activation), most hits filed as activators. hit rate 0.14% among 370,000. AID 652106, 2013; note: % of control where 0% means no effect; nearly all actives have a fitted effect of over 65% in size
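Screening used galactose-induced yeast with toxic alpha-synuclein levels, exposed to compound for 24 hr at 30 deg C. Cell growth, read with BacTiter-Glo luminescence, gave the measured signal.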
* = called active by the depositor; i = inactive; ? = inconclusive; . = not tested or not shown; [ ] = dose if it differs, or a comment. Calls come from the whole dose curve; as a rule, active = well fitted curve in the direction sought with a large enough effect; inconclusive = small, poorly fitted or top-dose-only effect, or another doubt; inactive = no such curve, though single readings can be large; an effect the other way counts as inactive or inconclusive. Potency is the fitted concentration of half-maximal effect.

SMILES | Abeta yeast res | FUS suppressor | TDP43 rescue | aSyn yeast inh
O=C(N/N=C/c1cc2c3c(c1O)CCCN3CCC2)c1ccccc1O | i | i | -35% | 22µM*
Cc1ccc(NC(=O)Cn2c(=O)n(Cc3ccccc3)c(=O)c3sc4ccccc4c32)cc1 | i | i | 16% | .
O=C(Cc1c(Cl)cccc1Cl)Nc1ccncc1Cl | i | i | 11µM* | 2%
COc1ccc(S(=O)(=O)NCCc2cn3ccsc3n2)cc1OC | i | i | 14% | .
CS(=O)(=O)c1ccc(-c2cccc(NC(=O)COc3ccc(Cl)cc3)c2)nn1 | i | i | -12% | -12%
CCCS(=O)(=O)c1nnnn1-c1cccc(OC)c1 | i | i | 11µM* | -4%
COC(=O)c1ccc(C2c3c(oc4ccccc4c3=O)C(=O)N2c2nc(C)c(C(=O)OC)s2)cc1 (configuration not stated) | i | i | ? | .
COc1ccc2c(CNCc3ccco3)c(C(=O)O)n(Cc3ccc(F)cc3Cl)c2c1 | i | i | 12% | .
CC1(C(=O)NCc2cccc(C(F)(F)F)c2)CCN1Cc1cc2ccccc2o1 (configuration not stated) | i | i | 0% | 13%
Clc1ccc2nc(-c3ccncc3)cc(-c3ccccc3)c2c1 | i | i | 22% | 1%
CCn1c(-c2csc3c2CCC(C)C3)n[nH]c1=S (configuration not stated) | i | . | 11µM* | 9%
CN=C1S/C(=C\c2ccc(Cl)cc2)C(=O)N1C | i | i | 11% | 2%
Cc1cccc(NC(=S)/N=C(\N)Nc2nc(C)c3ccccc3n2)c1 | ? | i | 20µM* | -10%
O=C(Nc1cc(Br)ccc1O)C1CC(c2c(F)cccc2Cl)=NO1 (configuration not stated) | i | i | 6% | -2%
O=C(CN1C(=O)C2(SCC(=O)N2c2cccc(F)c2)c2ccccc21)NCCc1ccccc1 (configuration not stated) | i | i | 10% | -7%
COC(=O)c1c(-c2ccc(Br)cc2)noc1N | i | i | 20µM* | -3%
COc1cccc(-c2cnc3c(NC(C)=O)cc(-c4ccccc4OC)cn23)c1 | i | i | 20µM* | 6%
COc1cccc(CO[C@H]2C=C[C@@H](c3ccccc3)O[C@@H]2COC(C)=O)c1 | . | i | . | .
COCCN=c1scc(-c2cc(OC)ccc2OC)n1/N=C/c1c[nH]c2ccccc12 | i | i | 22µM* | ?
c1ccc(OCCNc2ccn3nc(-c4ccco4)cc3n2)cc1 | i | i | 16µM* | -9%
CSc1ccc(-c2sc(Nc3cccc4ccccc34)n[n+]2-c2ccccc2)cc1 | i | ? | 11% | 15%
CCc1ccccc1NC(=O)CN1C(=O)c2cccnc2Oc2ccc(Cl)cc21 | i | ? | 18% | .
O=C(C1CCCN(S(=O)(=O)c2cccc3nsnc23)C1)N1CCN(c2ccccc2Cl)CC1 (configuration not stated) | i | i | ? | .
O=c1cc(CSc2ccc(Cl)cc2)nc(-c2ccccc2)[nH]1 | i | i | -12% | -4%
Cc1cc(C)nc(NC(=O)Cc2ccc(Cl)cc2)c1 | i | i | 18µM* | -7%
SMILES | Abeta yeast res | FUS suppressor | TDP43 rescue | aSyn yeast inh
Cc1cc(O)c2c(C)c(CC(=O)N3CCN(C(=O)C4COc5ccccc5O4)CC3)c(=O)oc2c1 (configuration not stated) | i | 28µM* | 4% | 1%
N#CCC[C@@H]1CC[C@]2(CCCN(Cc3ccc(Cl)cc3)C2)O1 | . | i | . | .
O=S(=O)(c1cccc(-c2csc(N/N=C/c3ccco3)n2)c1)N1CCOCC1 | i | ? | 16µM* | 2%
COc1ccc(-c2ccc(C(=O)NCC3CC3)c3occc23)c(C)c1 | i | i | 22µM* | -8%
Nn1c(SCC(=O)Nc2ccccc2-c2ccccc2)nnc1-c1cc(-c2ccccc2)n[nH]1 | . | i | . | .
COc1ccc(N2CCN(C(=O)c3ccc(-c4nc5ccccc5s4)o3)CC2)cc1 | i | i | 17% | 0%
COc1ccccc1N1CCN(C(=O)c2cnn(-c3ccc(C)c(C)c3)c2C2CCN(C(=O)OC(C)(C)C)CC2)CC1 | i | i | ? | .
Cc1cc(Cl)ccc1OCC(=O)N1CCCN(C(=O)COc2ccc(Cl)cc2C)CC1 | i | . | 25µM* | ?
Cc1cc(NS(=O)(=O)c2ccc(-c3ccccc3)cc2)no1 | ? | i | 10µM* | 5%
COc1ccc(N2CCN(c3c4c(nc5nncn35)CCC4)CC2)cc1 | i | i | ? | .
COc1ccc(NC(=O)CCn2c(=O)c3cccn3c3ccccc32)c(OC)c1 | i | i | 22µM* | 8%
O=C(NCc1cccs1)c1ccc(Cn2c(SCc3ccccc3)nc3cccnc32)cc1 | i | i | -24% | .
CCCOc1ccc(CNC(=O)CCCn2nc(C)c3sc4ccccc4c3c2=O)cc1 | i | i | 5% | .
C[C@]12CCC3c4ccc(O)cc4CCC3C1CC/C2=N\N (some centres not stated) | i | i | ? | 1%
CCCOc1ccccc1N/C(N)=N/c1nc(C)cc(C)n1 | i | i | -23% | -8%
CCOC(=O)/C(C#N)=C1/SC(CC)C(=O)N1c1ccc(Br)cc1 (configuration not stated) | i | ? | -14% | 1%
Cc1ccc2nc(-c3ccc(C)c(NC(=O)COc4ccc(Cl)cc4)c3)oc2c1 | . | . | . | -5%
CCOc1ccc(-c2cn3c(n2)sc2cc(C(=O)NCCC4=CCCCC4)ccc23)cc1 | i | i | 0%[9.22 µM] | .
O=C(NCc1ccccc1)c1cc2ccc3cccnc3c2[nH]1 | i | i | 0% | .
CC1c2cc3c(cc2CCN1C(=O)c1cccc(Cl)c1)OCCCO3 (configuration not stated) | i | i | 13µM* | 0%
O=C(N/N=C/C=C/c1ccco1)c1ccccc1Cl | i | 40µM* | -7%[1.82 µM] | 9%
O=C(NCCc1ccc(Cl)cc1)c1ccc2c(c1)N(Cc1ccccc1)C(=O)CS2 | i | i | ? | .
Cn1ccc2c(-c3ccc(C(F)(F)F)cc3)cc3c(c21)C1CCC3O1 (configuration not stated) | ? | i | 8.9µM* | -24%
CNS(=O)(=O)c1cccc(C(=O)OCc2csc(-c3ccccc3)n2)c1 | i | . | 16µM* | 0%
CCNC(=O)C1CCCN(c2nn3cc(-c4ccc(C)cc4)nc3s2)C1 (configuration not stated) | i | i | 4% | .
Cc1c(C(=O)NCCSCc2ccc(F)cc2)cnn1-c1ccc(Cl)cc1 | i | i | 13µM* | 11%
Cc1cc(/C=C(\C#N)c2nc3ccccc3[nH]2)c(C)n1C | i | . | -1% | 3%
Cc1cccc(OCC(=O)Nc2cc(C)c(O)c(-c3nc4ccccc4o3)c2)c1 | . | . | . | -8%
